The nature of assay [1]: NCI Yeast Anticancer Drug Screen. Data for the rad50 strain (AID 155).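 Also: 0% = growth of vehicle-only cultures of the same strain.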 The note with it: S. cerevisiae rad50 strain growth inhibition, active compounds read high. The procedure, abridged:
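DNA repair mutant yeast, compound exposure, growth read-out; inhibition is taken relative to vehicle.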

Assay [2] is described as follows: NCI Yeast Anticancer Drug Screen. Data for the mec2-1 strain (AID 157). The note with it: S. cerevisiae mec2-1 strain, active compounds read high. The procedure, abridged: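 Cells of the genetically defined mec2-1 yeast strain are incubated with test compound. Inhibition of growth is calculated against vehicle-treated controls.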
Assay [3] can be described thus: NCI Yeast Anticancer Drug Screen. Data for the sgs1 mgt1 strain (AID 161).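 Also: 0% = growth of cultures given vehicle only.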 The note with it: S. cerevisiae sgs1 mgt1 strain, active compounds read high. The procedure, abridged: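 Test agents were incubated with a DNA-repair-mutant yeast strain. Growth was then read and compared against vehicle-treated controls.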
The nature of assay [4]: NCI Yeast Anticancer Drug Screen. Data for the cln2 rad14 strain (AID 165).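 Also: 0% = growth equal to vehicle treated cultures.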 The note with it: S. cerevisiae cln2 rad14 strain, active compounds read high. In a few lines:
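The screen exposed genetically defined yeast (cln2 rad14) to test compounds and scored growth inhibition relative to vehicle-treated controls.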

The nature of assay [5]: NCI Yeast Anticancer Drug Screen. Data for the bub3 strain (AID 167). Conditions: S. cerevisiae bub3 mutant strain, active compounds read high. In a few lines:
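In this screen, a yeast mutant lacking normal mitotic checkpoint function is challenged with compound. Relative growth versus vehicle gives the inhibition value.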

Assay [6] can be described thus: NCI Yeast Anticancer Drug Screen. Data for the mlh1 rad18 strain (AID 175). Conditions: S. cerevisiae mlh1 rad18 strain growth inhibition, active compounds read high. The procedure, abridged: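 Compound-treated yeast growth, normalised to vehicle controls. Strain bears defined DNA repair mutations.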
Setting [7] is: at 5.0 µM (retest, dose inferred, filed as 0.5).
Where [8] appears, read: at 50.0 µM (retest, dose inferred, filed as 5.0).

The panel holds about 79,000 compounds, 15% with a hit somewhere; the sample as a whole holds those more often. Unmarked numbers belong to inactive results. Calls of active or inactive are those of the source. Rule as the data show it: active = growth inhibition above about 70%; inactive = the rest.

On to `Cc1ccc(OC/C=C/c2cccc(C#N)c2)cc1`, for which the growth inhibition in assay [1] (setting [7]) is -3%; in assay [1] (setting [8]) it was 2%; in assay [1] (at 50.0 µM), -0.45%; in assay [2] (setting [7]), 3%; in assay [2] (setting [8]) it was -2%; in assay [2] (at 50.0 µM), 11.2%. Also, the growth inhibition in assay [3] (setting [7]) is 0%; in assay [3] (setting [8]), 18%; in assay [3] (at 50.0 µM), -2.05%; in assay [4] (setting [7]), -6%; in assay [4] (setting [8]) it was -11%; in assay [4] (at 50.0 µM), 44%. Further, the growth inhibition in assay [5] (setting [7]) was 0%; in assay [5] (setting [8]), 12%; in assay [5] (at 50.0 µM) it was -0.9%; in assay [6] (setting [7]), -5%; in assay [6] (setting [8]) it was -1%; in assay [6] (at 50.0 µM), 43.5%.

With `Nc1ccc2nc3ccccc3nc2c1`, the growth inhibition in assay [1] (setting [7]) is -11%; in assay [1] (setting [8]), 95% (active); in assay [1] (at 50.0 µM), 97% (active); in assay [2] (setting [7]), -11%; in assay [2] (setting [8]) it was 60%; in assay [2] (at 50.0 µM), 81% (active). Also, the growth inhibition in assay [3] (setting [7]) was -22%; in assay [3] (setting [8]) it was 77% (active); in assay [3] (at 50.0 µM), 64.8%; in assay [4] (setting [7]) it was -10%; in assay [4] (setting [8]) it was 44%; in assay [4] (at 50.0 µM), 74% (active). Further, the growth inhibition in assay [5] (setting [7]) is -4%; in assay [5] (setting [8]), 78% (active); in assay [5] (at 50.0 µM), 75.8% (active); in assay [6] (setting [7]), 4%; in assay [6] (setting [8]), 90% (active); in assay [6] (at 50.0 µM), 88.4% (active).

Regarding `O=[N+]([O-])/C=C/C=C/c1ccco1`, the growth inhibition in assay [1] (setting [7]) is -1%; in assay [1] (setting [8]), 98% (active); in assay [1] (at 50.0 µM), 99.6% (active); in assay [2] (setting [7]) it was 3%; in assay [2] (setting [8]) it was 99% (active); in assay [2] (at 50.0 µM), 64.2%. Moreover, the growth inhibition in assay [3] (setting [7]) was 6%; in assay [3] (setting [8]), 94% (active); in assay [3] (at 50.0 µM) it was 97.2% (active); in assay [4] (setting [7]), 2%; in assay [4] (setting [8]), 99% (active); in assay [4] (at 50.0 µM), 99.1% (active). In addition, the growth inhibition is 7% in assay [5] (setting [7]); 98% (active) in assay [5] (setting [8]); 99.1% (active) in assay [5] (at 50.0 µM); -5% in assay [6] (setting [7]); 98% (active) in assay [6] (setting [8]); 95.8% (active) in assay [6] (at 50.0 µM).

For `Cc1ccc(S(=O)(=O)OC2COC3C(OS(=O)(=O)c4ccc(C)cc4)COC23)cc1` (configuration not stated), the growth inhibition is -2% in assay [1] (setting [7]); -13% in assay [1] (setting [8]); 19.6% in assay [1] (at 50.0 µM); -7% in assay [2] (setting [7]); 4% in assay [2] (setting [8]); 9.8% in assay [2] (at 50.0 µM). In addition, the growth inhibition was 12% in assay [3] (setting [7]); -27% in assay [3] (setting [8]); 26.4% in assay [3] (at 50.0 µM); 1% in assay [4] (setting [7]); -5% in assay [4] (setting [8]); 46% in assay [4] (at 50.0 µM). Further, the growth inhibition in assay [5] (setting [7]) was 0%; in assay [5] (setting [8]) it was -11%; in assay [5] (at 50.0 µM) it was 96.6% (active); in assay [6] (setting [7]), -39%; in assay [6] (setting [8]) it was -63%; in assay [6] (at 50.0 µM) it was 4%.

In the case of `N#CC12CCCC(=O)N1c1ccccc1S2` (configuration not stated), the growth inhibition in assay [1] (setting [7]) was 10%; in assay [1] (setting [8]), 5%; in assay [1] (at 50.0 µM) it was 12.9%; in assay [2] (setting [7]), -7%; in assay [2] (setting [8]) it was 10%; in assay [2] (at 50.0 µM) it was 7.85%. Also, the growth inhibition is 1% in assay [3] (setting [7]); 1% in assay [3] (setting [8]); -2.3% in assay [3] (at 50.0 µM); -12% in assay [4] (setting [7]); -3% in assay [4] (setting [8]); 43.5% in assay [4] (at 50.0 µM). For the same compound, the growth inhibition in assay [5] (setting [7]) was 3%; in assay [5] (setting [8]) it was 1%; in assay [5] (at 50.0 µM), -6.8%; in assay [6] (setting [7]), 14%; in assay [6] (setting [8]) it was -2%; in assay [6] (at 50.0 µM), -10.2%.

`Oc1c(Cl)cc(CN(Cc2cc(Cl)c(O)c(Cl)c2)C2CCCCC2)cc1Cl`: the growth inhibition is 10% in assay [1] (setting [7]); 87% (active) in assay [1] (setting [8]); 97.8% (active) in assay [1] (at 50.0 µM); 1% in assay [2] (setting [7]); 88% (active) in assay [2] (setting [8]); 98.9% (active) in assay [2] (at 50.0 µM). Moreover, the growth inhibition was 2% in assay [3] (setting [7]); 88% (active) in assay [3] (setting [8]); 97.6% (active) in assay [3] (at 50.0 µM); -17% in assay [4] (setting [7]); 51% in assay [4] (setting [8]); 98.2% (active) in assay [4] (at 50.0 µM). Also, the growth inhibition in assay [5] (setting [7]) was -9%; in assay [5] (setting [8]), 88% (active); in assay [5] (at 50.0 µM), 97.6% (active); in assay [6] (setting [7]), -12%; in assay [6] (setting [8]), 95% (active); in assay [6] (at 50.0 µM) it was 98% (active).

As to `O=c1[nH]c(Cc2ccccc2)nc2c1sc1nc3ccccc3n12`, the growth inhibition is 36% in assay [1] (setting [7]); 86% (active) in assay [1] (setting [8]); 25.2% in assay [1] (at 50.0 µM); 9% in assay [2] (setting [7]); 56% in assay [2] (setting [8]); -1.95% in assay [2] (at 50.0 µM). The growth inhibition in assay [3] (setting [7]) was 19%; in assay [3] (setting [8]), 92% (active); in assay [3] (at 50.0 µM), -34.2%; in assay [4] (setting [7]), 28%; in assay [4] (setting [8]), 81% (active); in assay [4] (at 50.0 µM), -2.85%. The growth inhibition in assay [5] (setting [7]) is 8%; in assay [5] (setting [8]), 89% (active); in assay [5] (at 50.0 µM) it was -33.4%; in assay [6] (setting [7]) it was 18%; in assay [6] (setting [8]), 83% (active); in assay [6] (at 50.0 µM), -7.45%.

As to `CCCCn1c(C)nc2cc(C(F)(F)F)cc(N)c21`, the growth inhibition in assay [1] (setting [7]) is 0%; in assay [1] (setting [8]) it was 41%; in assay [1] (at 50.0 µM), 78.6% (active); in assay [2] (setting [7]), -4%; in assay [2] (setting [8]) it was 35%; in assay [2] (at 50.0 µM), 48.3%. Besides, the growth inhibition in assay [3] (setting [7]) was 0%; in assay [3] (setting [8]) it was 31%; in assay [3] (at 50.0 µM), 93.6% (active); in assay [4] (setting [7]), -5%; in assay [4] (setting [8]) it was 8%; in assay [4] (at 50.0 µM), 6.6%. Moreover, the growth inhibition in assay [5] (setting [7]) is -8%; in assay [5] (setting [8]), 10%; in assay [5] (at 50.0 µM), 31.9%; in assay [6] (setting [7]), -11%; in assay [6] (setting [8]) it was 65%; in assay [6] (at 50.0 µM), 43.5%.

For `O=C1/C(=C/c2ccccc2)CN(C(=O)C(F)(F)F)C/C1=C\c1ccccc1`, the growth inhibition in assay [1] (setting [7]) was 63%; in assay [1] (setting [8]), 84% (active); in assay [1] (at 50.0 µM) it was 65.3%; in assay [2] (setting [7]), 43%; in assay [2] (setting [8]), 80% (active); in assay [2] (at 50.0 µM) it was 40%. Moreover, the growth inhibition in assay [3] (setting [7]) is 52%; in assay [3] (setting [8]), 94% (active); in assay [3] (at 50.0 µM) it was 46%; in assay [4] (setting [7]) it was 41%; in assay [4] (setting [8]), 78% (active); in assay [4] (at 50.0 µM), 42.2%. Besides, the growth inhibition is 53% in assay [5] (setting [7]); 93% (active) in assay [5] (setting [8]); 55.1% in assay [5] (at 50.0 µM); 66% in assay [6] (setting [7]); 92% (active) in assay [6] (setting [8]); 53.6% in assay [6] (at 50.0 µM).

Source of the values: PubChem BioAssay (NCI).
